Source: PubChem BioAssay AID434926 (Sanford-Burnham Center for Chemical Genomics, 2010)
Some of the results follow. Unmarked numbers belong to inactive results. Calls of active or inactive are those of the source.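 How the source made its calls: active means at least twofold enzyme activation in any of six single-dose repeats, which the averaged readout prints as negative percent; inactive means the rest.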

molecular target: Intestinal-type alkaline phosphatase (Homo sapiens) (UniProt P09923); assay: human IAP activators, confirmation, biochemical, luminescence, single concentration, uHTS hits (AID 434926); details: purified IAP, CDP-Star luminescence, 30 min; at 8.3 µM; active compounds read low
Sequence (P09923 whole entry, looked up): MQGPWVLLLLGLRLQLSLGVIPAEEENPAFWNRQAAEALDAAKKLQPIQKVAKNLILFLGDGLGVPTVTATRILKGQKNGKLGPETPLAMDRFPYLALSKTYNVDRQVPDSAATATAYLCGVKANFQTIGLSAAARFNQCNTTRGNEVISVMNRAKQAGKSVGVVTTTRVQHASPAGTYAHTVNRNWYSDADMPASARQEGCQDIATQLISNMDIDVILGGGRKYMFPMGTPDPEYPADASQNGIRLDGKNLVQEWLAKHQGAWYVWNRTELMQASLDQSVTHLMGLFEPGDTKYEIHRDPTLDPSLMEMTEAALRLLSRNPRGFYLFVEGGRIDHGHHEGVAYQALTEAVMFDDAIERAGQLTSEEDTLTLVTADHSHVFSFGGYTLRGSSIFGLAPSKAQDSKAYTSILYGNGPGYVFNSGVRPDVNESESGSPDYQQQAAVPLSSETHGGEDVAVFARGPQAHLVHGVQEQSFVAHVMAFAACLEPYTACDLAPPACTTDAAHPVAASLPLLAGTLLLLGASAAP

Structure (SMILES)	activation (%Activity, negative = activation)
OC(c1nc2ccc(F)cc2[nH]1)C(O)c1nc2ccc(F)cc2[nH]1 (configuration not stated)	24.7%
O=C(Nc1ccc(Cl)cc1)c1ccsn1	-68.3%
OC1CN=C2Sc3ccccc3N2C1 (configuration not stated)	-100% (active)
CCCCOC(=O)Nc1sc2nc(C)cc(C)c2c1-n1cccc1	-49%
Oc1cccc(/C=N/Nc2ccc(Cl)nn2)c1O	1.16%
Cn1c(=O)c2c(nc(N/N=C/c3cccs3)n2Cc2ccc(Br)cc2)n(C)c1=O	-8.19%
CC(C)Oc1ccc(CCC(=O)NNC(=S)NCc2ccccc2)cc1	46.5%
Cc1ccc2c(c1)nnc1nnc(SCC(=O)O)n12	33.9%
COc1cccc(CNS(=O)(=O)c2ccc3c(c2)N(C(C)=O)CCS3)c1	-34.5%
CC(=NCc1ccc2c(c1)OCO2)C1=C(O)c2ccccc2C1=O	-2.92%
O=C(Nc1ccon1)c1nc[nH]c1C(=O)NCc1ccccc1	88.5%
c1ccc2[nH]c(-c3nc4ccccc4[nH]3)nc2c1	10.7%
